Compounds with a hit are over-represented: about 1.1% of the library has one in this group of screens.
PrP UTR inh: suppresses PrP 5' UTR mRNA reporter expression | actives 0.35% (n = 340,000) | AID 488862 | cell-based PrP 5' UTR mRNA reporter, plate reader | inhibition, % (test concentration not listed); in the data active = inhibition above about 52%
MazF activator: increases E. coli MazEF RNase cleavage of RNA; FAM/BHQ RNA-DNA oligo cleavage fluorescence, 5 h; activation, % at 20 µM; actives 0.32% (n = 350,000); AID 504720; in the data active = activation above about 50%
Target sequence (P0AE70 whole entry, looked up): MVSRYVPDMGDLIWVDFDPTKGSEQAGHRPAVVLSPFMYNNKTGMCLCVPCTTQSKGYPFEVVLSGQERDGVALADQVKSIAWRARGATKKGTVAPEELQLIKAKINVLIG
BJeLR lethal: kills HRASV12-expressing BJeLR cells; BJeLR (HRASV12) viability, CellTiter-Glo ATP luminescence, 48 h; inhibition, % (test concentration not listed); actives 0.17% (n = 300,000); in the data active = inhibition above about 50%; inconclusive = no clear call, values can overlap the other calls
PrPC TRFRET: inhibitors of human cell surface prion protein PrPC | P04156 | TR-FRET read-out | inhibition, % at 13.8 µM | actives 0.43% (n = 370,000) | AID 720596; in the data active = inhibition above about 24%
PrP 5UTR single: prion 5' UTR mRNA inhibition, cherry-pick retest | shares compounds with PrP UTR inh | cell-based prion protein 5' UTR reporter, plate reader | inhibition, % at 2.5 µM | actives 48% (n = 1,100); in the data active = inhibition above about 54%; inconclusive = no clear call, values can overlap the other calls
Hits are given with their value; - = inactive; ? = inconclusive; . = no result given; ! = not confirmed by another sample.

SMILES	PrP UTR inh	MazF activator	BJeLR lethal	PrPC TRFRET	PrP 5UTR single
S=C(NCc1ccco1)Nc1cc(-c2ccccc2)[nH]n1	62	-	-	-	-
CCCCN=C(C)C1=C(O)CSC1=O	78	-	-	-	-
COC(=O)[C@]12C[C@H](CC(=O)N3CCN(C(=O)C4CC4)CC3)C(=O)N(CCc3ccc(OC)c(OC)c3)C1=C[C@H](C(C)C)O[C@@H]2C1CC1	.	.	.	-	.
Cc1cc(C(=O)COC(=O)C2=COCCO2)c(C)n1-c1ccccc1	82	-	.	-	86
CCOc1ccc(S(=O)(=O)Nc2cc(OC)ccc2OC)cc1	60	-	-	-	88
COc1cc(-n2c(C)cc(O)cc2=O)ccc1Cl	.	.	.	-	.
Cc1ccc(-n2ncc3c(N4CCCC4)ncnc32)c(C)c1	-	-	-	-	.
C[C@@H]1CN([C@@H](C)CO)C(=O)CCCn2cc(nn2)CO[C@H]1CN(C)C(=O)Nc1cccc(F)c1	.	.	.	-	.
N#CCCn1cc(C=C(C#N)C#N)c(-c2ccc(Cl)cc2)n1	-	-	-	-	.
CCCNC(=O)Cn1nc(C(F)(F)F)cc1C	58	-	-	-	-
CC(=O)OCC(=O)[C@@]1(O)CC[C@H]2[C@@H]3CCC4=CC(=O)CC[C@]4(C)[C@H]3[C@@H](O)C[C@@]21C	65!	-	-	-	-
Cc1ccc(OCC(=O)c2cc(C)n(-c3ccccc3)c2C)c([N+](=O)[O-])n1	60	-	-	-	58
Cc1ccc(C(C)C)c(OCc2ccc(C(=O)N/N=C/c3ccc(C(=O)O)cc3)cc2)c1	-	-	-	-	.
O=C(C[n+]1cc(Br)cc2ccccc21)c1ccccc1	-	-	-	-	.
Cc1cc(C)c(S(=O)(=O)N2CCN(C(=O)CCOc3ccccc3C)CC2)c(C)c1	88	-	.	-	-
Nc1ccc2oc(-c3cccc4ccccc34)nc2c1	51	-	-	-	65
CCCCCCCCN1C(=O)[C@@H](CC(=O)N2CCN(C(=O)OCC)CC2)C[C@@]2(C(=O)OC)C1=C[C@H](C(C)(C)C)O[C@@H]2C	.	.	.	-	.
COc1ccc(C(=O)/C=C/C(=O)N(CC(=O)NC2CCCCC2)Cc2ccccc2)c(O)c1	-	-	-	-	.
O=S1(=O)N[C@H](Cc2ccccc2)COc2cccc(NCCO)c21	.	.	.	-	.
Clc1ccc(CN2C3=NCCCN3c3ccccc32)cc1	-	-	-	-	.
O=C(c1ccc(Cl)cc1)N1CCCCC(Sc2nnc(-c3ccc4c(c3)OCO4)o2)C1=O (stereo not drawn)	74	-	-	-	78
O=[N+]([O-])c1cccc2nc3ccccc3c(NCCCn3ccnc3[N+](=O)[O-])c12	87	-	.	-	95
Cc1ccccc1Nc1ccc([N+](=O)[O-])cn1	-	-	-	-	.
Nc1cc(OC(=O)c2cccs2)nn1S(=O)(=O)c1ccc(F)cc1	-	-	-	-	.
CCCC(=O)Nc1c2c(nc3ccccc13)N(c1ccccc1)CC2	-	-	-	.	.
SMILES	PrP UTR inh	MazF activator	BJeLR lethal	PrPC TRFRET	PrP 5UTR single
CCOC(=O)[C@]12CCCC3=C1N(CCC3)C(=O)[C@@H](CC(=O)N1CCC(c3ccccc3)CC1)C2	.	.	.	-	.
Cc1cc(C=C2C(=O)N(C)C(=S)N(C)C2=O)c(C)n1C1CCCC1	-	-	-	-	.
O=C(c1ccccc1)N1CCN(C(=O)c2ccc3c(c2)OCCO3)CC1	78	-	-	-	-
CCC1(O)C(=O)OCc2c1cc1n(c2=O)Cc2cc3c(N)cccc3nc2-1 (stereo not drawn)	53	-	.	-	90
Cc1ccc([C@H]2C[C@]34CN(Cc5ccccc5)S(=O)(=O)[C@H]3C[C@H]2O4)cc1	.	.	.	-	.
COc1ccc(C(C)=O)cc1CSc1nc2cc(Cl)ccc2o1	57	-	-	-	-
C[n+]1ccccc1/C=C1\Sc2ccccc2N1CCO	-	-	-	-	.
Cc1ccc2c(c1)C1CS(=O)(=O)N(CCc3ccccc3)CN1C2 (stereo not drawn)	.	.	.	-	.
Cc1ccc(-c2cc3onc(-c4ccccc4)c3c(=O)n2C)cc1	61	-	.	-	-
Cn1ncnc2c(=O)n(C)c(=O)nc1-2	96	-	-	.	98
Cc1nc2ccccc2c(=O)n1/N=C/c1ccc([N+](=O)[O-])o1	.	.	-	.	.
COc1cccc(CNC(=O)COC(=O)c2cc([N+](=O)[O-])ccc2N2CCCC2)c1	84	-	.	-	-
CC(=O)Nc1ccc(NC(=O)c2cc([N+](=O)[O-])cc([N+](=O)[O-])c2)cc1	-	-	-	-	.
Cc1ccc(C=C2C=C(c3ccccc3)OC2=O)cc1	.	-	.	-	.
C/C(=N\NC(=O)c1n[nH]c2c1CCC2)c1cccs1	76	-	-	-	73
COc1ccc(OC)c(NS(=O)(=O)c2ccc(N3CCCC3=O)cc2)c1	60	-	-	-	90
CCN(CC)c1ccc(C2NC(=O)c3ccccc3N2)cc1 (stereo not drawn)	60	-	.	-	-
CCc1noc2cc(-c3ccccc3)n(C)c(=O)c12	.	.	.	-	.
CC(C)C(NC(=O)C(C(C)C)N(C)C)C(=O)N(C)C(C(=O)N1CCCC1C(=O)N1CCCC1C(=O)NCc1ccccc1)C(C)C (stereo not drawn)	62	-	.	-	89
CN=c1scc(-c2ccccc2F)n1/N=C/c1ccc[nH]1	92	-	-	-	91
COC(=O)c1c(N)sc(C(=O)NCCc2ccccc2)c1C	70	-	-	-	64
CC(C)Oc1ccc(C(=O)Nc2nc3ccccc3[nH]2)cc1	61	-	-	-	62
O=C1ON=C(c2ccccc2[N+](=O)[O-])/C1=C/c1cccc([N+](=O)[O-])c1O	90	-	.	-	-
C[C@H]1[C@H](c2ccccc2)Oc2cccc(NCCc3ccccc3)c2S(=O)(=O)N1Cc1ccc(F)cc1	.	.	.	-	.
COc1ccc(N2CCN(C(=O)c3ccc4c(=O)n(Cc5ccc6c(c5)OCO6)c(=O)[nH]c4c3)CC2)cc1	-	-	-	-	.
CSCc1nc2scc(-c3ccccc3)c2c(=O)[nH]1	-	-	-	-	.
O=C(C(=O)N1CCC(CNS(=O)(=O)c2ccc(F)cc2)CC1)c1cccs1	.	.	.	-	.
Cc1cc(-c2n[nH]c(=S)n2N=Cc2cccc(OCc3ccccc3)c2)n[nH]1	.	.	.	-	.
CC(C)(C)C1C/C(=C/c2ccccn2)C(=O)/C(=C/c2ccccn2)C1 (stereo not drawn)	92	-	-	.	97
